Screening data: PubChem BioAssay, Broad Institute
HIV Env fusion: blocks HIV Env-driven cell-cell fusion; HeLa-JRFL Env/CEM21 cell fusion, luciferase; 360,000 tested, 1.1% active; inhibition, % at 12.3 µM;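 active = mean replicate inhibition score of at least 50 and every replicate individually at or above 50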;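 also: 0% = plate neutral controls and 100% = maraviroc near 300 nM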
Casp6 inh: blocks human caspase-6 cleavage activity. P55212. purified caspase-6, Z-VEID-R110 cleavage fluorescence. inhibition, % at 12.5 µM. 350,000 tested, 0.53% active;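 active = mean inhibition across replicates at least about 35%, with every replicate also reaching that limit, limit read from the data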;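 also: 0% = median of neutral control wells and 100% = no fluorescence left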
F508del corr: correctors of CFTR F508del function in bronchial epithelial cells; CFBE cells, YFP halide quenching; stimulated with forskolin plus potentiator P3; % fluorescence drop versus neutral controls; AID 720511; 350,000 tested, 0.36% active; activity (quench increase), % at 7.58 µM;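 active = mean added fluorescence quench of at least 8% versus neutral control, with both replicates also reaching 8%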;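 also: cells transiently co-express mutant CFTR-F508del with the halide-sensitive YFP; corrector assay measuring rescue of mutant channel to the surface after 24 h compound exposure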
NSD2 HMT inh: NSD2 (human) methyltransferase inhibition; O96028; NSD2 peptide methylation, AlphaScreen, 120 min; inhibition, % at 12.5 µM; 310,000 tested, 0.54% active; in the data active = inhibition above about 50%
ALR inh: human ALR oxidase inhibition via reduced H2O2; P55789; purified ALR, DTT oxidation, H2O2 HRP-luminol luminescence; inhibition, % (concentration not given with the values); 290,000 tested, 3.8% active; AID 485317;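 active = mean replicate inhibition above about 79%, with every replicate also reaching it, limit read from the data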
Target sequence (P55789 whole entry, looked up): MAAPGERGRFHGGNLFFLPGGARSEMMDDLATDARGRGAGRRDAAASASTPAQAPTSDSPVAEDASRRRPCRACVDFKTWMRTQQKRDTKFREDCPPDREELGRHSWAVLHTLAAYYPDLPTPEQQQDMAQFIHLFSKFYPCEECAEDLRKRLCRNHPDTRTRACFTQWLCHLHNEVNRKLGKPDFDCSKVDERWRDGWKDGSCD
PglD inh: inhibitors of Campylobacter jejuni PglD acetyltransferase. inhibition, % at 12.5 µM. AID 602405. purified PglD enzyme, DTNB colorimetric CoA detection. 360,000 tested, 0.098% active; in the data active = inhibition above about 16%, passing the limit was not always enough
The depositor's hits bear a star; / = no result shown; [ ] = remark or other dose. Only some compounds are listed: those with a hit (about 4.1% of all), similar ones and a draw of the others.

SMILES	HIV Env fusion	Casp6 inh	F508del corr	NSD2 HMT inh	ALR inh	PglD inh
Cc1c2cc(O)c(=O)cc-2oc2cc(O)c(O)cc12	/	92*	17*	/	93*	10
C#CCOc1ccc(/C=C2/C(=O)NN(c3ccc(F)cc3)C2=O)cc1OC	2	5	3	2	98*	0
COCC(=O)N1CC2(C1)[C@@H](c1ccccc1)[C@@H](CO)N2Cc1ccccc1OC	/	-1	-3	/	/	/
O=C1NCCCc2c1oc1ccc(O)cc21	-84	/	/	0	99*	5
O=C(O)c1cc(-c2ccco2)nn1-c1cccc(Cl)c1	-2	46*	3	29	/	/
O=C(c1ccccc1)N1CC2(C1)[C@@H](c1ccccc1)[C@H](CO)N2CC1CC1	/	-2	1	/	/	/
C[C@H]1CCCCO[C@H](CN(C)Cc2ccc(C(F)(F)F)cc2)[C@@H](C)CN([C@@H](C)CO)C(=O)c2cc(NC(=O)Nc3cccc4ccccc34)ccc2O1	27[16.7 µM]	/	3	/	/	4
C[C@@H]1CCCCO[C@H](CN(C)Cc2ccc3c(c2)OCO3)[C@@H](C)CN([C@@H](C)CO)C(=O)c2cc(NS(C)(=O)=O)ccc2O1	-20[16.7 µM]	-2	-1	/	/	-5
O=C(CN1CCOCC1)NCC[C@@H]1CC[C@H](NC(=O)Nc2ccc(F)cc2)[C@@H](CO)O1	-6[16.7 µM]	2	-2	/	/	0
COc1ccc(-c2cn(CC[C@H]3CC[C@H](N)[C@@H](CO)O3)nn2)cc1	3[16.7 µM]	2	2	/	/	0
CCN(CC)CCNc1ncnc2c1[nH]c1ccc(OC)cc12	/	/	/	/	-3	/
COc1ccc(NC(=O)N(C)C[C@@H]2Oc3ccc(NS(=O)(=O)c4c(C)noc4C)cc3C(=O)N([C@H](C)CO)C[C@H]2C)cc1	/	-5	0	/	/	1
CCN1C(=O)/C(=C2/Sc3ccccc3N2CC)S/C1=N\c1ncn[nH]1	-5	-1	0	1	98*	-3
CCCCCn1c(=O)[nH]c2cc(C(=O)N3CCN(Cc4ccc5c(c4)OCO5)CC3)ccc2c1=O	67*	/	/	-2	-9	2
COc1cccc(NC(=O)COC(=O)c2n[nH]c3ccccc23)c1	/	/	/	0	/	/
COc1ccc(OC)c(NC(=O)CN(c2ccc(C(C)C)cc2)S(=O)(=O)c2c(C)noc2C)c1	22	3	-2	/	95*	0
CCC(=O)N[C@@H]1C=C[C@@H](CC(=O)NCC2CC2)O[C@@H]1CO	/	7	2	/	/	/
CCS(=O)(=O)Nc1ccc(-c2cc(-c3ccccc3)c3cc(C)ccc3n2)cc1	4	/	3	0	89*	/
Cc1oc(-c2ccc(Cl)cc2)nc1CS(=O)CC(=O)NCCCN(C)C1CCCCC1 (configuration not stated)	-15	/	/	-2	99*	4
COC(C(=O)C(O)C(C)O)C1Cc2cc3cc(OC4CC(OC5CC(O)C(O)C(C)O5)C(O)C(C)O4)c(C)c(O)c3c(O)c2C(=O)C1OC1CC(OC2CC(OC3CC(O)C(OC)C(C)O3)C(O)C(C)O2)C(O)C(C)O1 (configuration not stated)	78*	12	13*	24	/	/
CCc1ccc(/C(C)=N\Nc2ccc([N+](=O)[O-])cc2)cc1	-22	/	/	-1	1	2
COCCn1c(SC(C)C(=O)NC2CCCCC2C)nc2ccccc2c1=O (configuration not stated)	75*	-2	-2	-3	6	-5
CC(=O)Nc1ccc(SCC(=O)c2cc(C)n(-c3ccccc3)c2C)cc1	-38	/	/	1	99*	/
C[C@@H]1CN([C@@H](C)CO)S(=O)(=O)c2ccc(-c3ccncc3)cc2O[C@@H]1CN(C)C(=O)Nc1ccc(C(F)(F)F)cc1	22[16.7 µM]	-1	4	/	/	0
O=C(Nc1ccc(S(=O)(=O)Nc2ncccn2)cc1)c1ccc2ncsc2c1	1	28	-3	/	99*	/
SMILES	HIV Env fusion	Casp6 inh	F508del corr	NSD2 HMT inh	ALR inh	PglD inh
O=C1c2cccc3c(O)ccc(c23)C(=O)N1c1ccc(Cl)cc1	15	-16	19*	1	-87	6
COc1ccccc1CN(C)C(=O)CN1CCN(CC(=O)Nc2ccccc2Cl)CC1	/	36*	-7	1	-40	2
CCN(CCCn1c(SCC#N)nc2ccccc2c1=O)c1ccccc1	62*	/	/	-2	14	0
CCOC(=O)N1CCN(C(=O)CSCc2nc(-c3ccccc3C)oc2C)CC1	-53	/	/	-1	99*	3
COc1ccc(CCNC(=O)c2c(C)noc2C)cc1	/	50*	0	1	-9	-1
C[C@@H]1CN([C@H](C)CO)C(=O)c2cc(-c3ccccc3)cnc2O[C@H]1CN(C)C(=O)c1cccc(F)c1	-8[16.7 µM]	/	-1	/	/	/
Cc1cccc(N=C(NO)c2nonc2N)c1	3	-2	/	-6	89*	3
C/C=C/c1ccc([C@@H]2[C@@H](CO)N(C(=O)C3CCCC3)C23CN(C(=O)NC(C)C)C3)cc1	-9[16.7 µM]	0	0	/	/	/
COc1ccccc1NC(=O)Cc1nnc(SCC(=O)Nc2ccccc2F)n1C	12	-1	-4	-2	3	2
Cc1ccc2c(c1)N(C(=O)CCC(=O)N1CCN(c3ccccn3)CC1)CCO2	/	0	0	/	-1	0
